# Test results published in PubChem BioAssay AID588727 (Southern Research Specialized Biocontainment Screening …, 2011).
# In all, about 350,000 compounds went through this assay and about 450 (0.13%) were called active. How the calls were made is not given here. A selection follows. Potency and affinity values are given separately.
# Assay: inhibitors of VEEV TC-83 cytopathic effect, confirmation, Vero cells (AID 588727)
# Conditions: VEEV TC-83 cytopathic effect inhibition, at 20 µM
# [1] = stronger effect = higher value unless noted
# [2] = measured here: 10K pilot screen inhibition, stronger effect = higher value
smiles,measurement,setting,value
Cc1ccc(Cl)cc1Nc1nc(N2CCOCC2)nc(N2CCOCC2)n1,inhibition,[1],inactive
Cc1ccc(C(=O)CC(=O)c2cccc(F)c2)c(O)c1,inhibition,[1],1.73% (inactive)
O=C(CC(=O)c1ccccc1O)c1cccc(F)c1,inhibition,[1],2.48% (inactive)
CC(C)(C)c1ccc(C(=O)CC(=O)c2cc(Cl)ccc2O)cc1,inhibition,[1],1.44% (inactive)
Cc1ccc(O)c(C(=O)CC(=O)c2ccc(C(C)(C)C)cc2)c1,inhibition,[1],2.3% (inactive)
CCN(CC)C(=O)Cn1cc(S(=O)(=O)CC(=O)N2CCOCC2)c2ccccc21,inhibition,[1],1.34% (inactive)
CCc1cccc(CC)c1-n1c(SCc2cc(=O)n3ccsc3n2)nnc1-c1cccnc1,inhibition,[1],inactive
CN(C(=O)COC(=O)/C=C/c1ccc(S(=O)(=O)N2CCc3ccccc32)cc1)C1CCS(=O)(=O)C1 (stereo not given),inhibition,[1],0.84% (inactive)
CC(CCc1ccccc1)OS(N)(=O)=O (stereo not given),inhibition,[1],"0.425% [measured here: 10K pilot screen inhibition, stronger effect = higher value]"
same,outcome,[1],inactive
Cc1n[nH]c(C)c1CCNCc1ccc(OCC(O)CN2CCCCC2)cc1 (stereo not given),inhibition,[1],0.96% (inactive)
OC(COc1ccc(CNCCc2ccccc2F)cc1)CN1CCCCC1 (stereo not given),inhibition,[1],4.19% (inactive)
N/C(=N\OCc1ccc([N+](=O)[O-])cc1)c1ccccn1,inhibition,[1],0.33% (inactive)
CC(=O)Nc1ccccc1C(=O)OCC(=O)c1ccccc1Cl,inhibition,[1],"0.205% [measured here: 10K pilot screen inhibition, stronger effect = higher value]"
same,outcome,[1],inactive
CNC(=S)NCc1ccc2[nH]c3c(c2c1)CCCC3,inhibition,[1],0.13% (inactive)
CC(C)CC(=O)NCc1ccc2[nH]c3c(c2c1)CCCC3,inhibition,[1],1.23% (inactive)
CC(C)C[C@H]1CNC(=S)N1CC1CCN(CCCCc2ccccc2)CC1,inhibition,[1],inactive
COc1cccc(N2C(=O)C3CCCN3C2c2cccs2)c1 (stereo not given),inhibition,[1],1.22% (inactive)
O=C1C2CCCN2C(c2cccs2)N1c1ccc(F)cc1 (stereo not given),inhibition,[1],inactive
CN(c1ccc(OCC(=O)Nc2cc(Cl)ccc2C(=O)O)cc1)S(=O)(=O)c1ccc(F)cc1,inhibition,[1],1.87% (inactive)
CC(=O)Nc1ccc(S(=O)(=O)N(C)c2ccc(OCC(=O)Nc3ccccc3C(C)=O)cc2)cc1,inhibition,[1],11% (inactive)
CC(C)CN(C(=O)COc1ccc(C(C)(C)C)cc1)C1CCS(=O)(=O)C1 (stereo not given),inhibition,[1],12.2% (inactive)
CN(C)N=Nc1nc2c(c(=O)n(C)c(=O)n2C)n1C,inhibition,[1],inactive
CN(C)N=Nc1nc2c([nH]1)c(=O)n(C)c(=O)n2C,inhibition,[1],1.78% (inactive)
CN(C(=O)c1cccc(NC(=O)Cc2ccc(NC(=O)C3CCN(C(=O)C4CC4)CC3)cc2)c1)C1CCCCC1,inhibition,[1],0.89% (inactive)
O=C(CSc1nccn1-c1ccc(Cl)cc1)NCc1ccc2c(c1)OCO2,inhibition,[1],3.2% (inactive)
CCOC(=O)Cc1nnc(Nc2cccc(O)c2)c2ccccc12,inhibition,[1],4.42% (inactive)
O=C(Cc1c(Cl)cccc1Cl)OCc1ccccn1,inhibition,[1],1.24% (inactive)
O=C(CN(CC1CCCO1)C(=O)CNS(=O)(=O)c1ccc(Cl)cc1)NCc1ccc(F)cc1 (stereo not given),inhibition,[1],3.94% (inactive)
COc1cc2nc(N3CCN(c4cc(C)ccc4C)CC3)nc(N)c2cc1OC,inhibition,[1],inactive
COc1cc2nc(N3CCN(C(=O)c4ccco4)CC3)nc(N)c2cc1OC,inhibition,[1],23.2% (inactive)
COC(=O)C1CCN(C(=O)COC(=O)CC(NC(N)=O)c2ccc(Cl)cc2)CC1 (stereo not given),inhibition,[1],1.27% (inactive)
CSc1nnc2c(n1)OC(c1ccc(C(=O)O)cc1)N(C(C)=O)c1ccccc1-2 (stereo not given),inhibition,[1],0.04% (inactive)
COc1ccc(NC(=O)c2ccco2)c([N+](=O)[O-])c1,inhibition,[1],inactive
O=c1c2c([nH]c3ccccc13)CCCC2,inhibition,[1],0.1% (inactive)
O=c1c2c([nH]c3ccccc13)CCCCC2,inhibition,[1],2.45% (inactive)
Fc1ccc(NC(=S)NCc2ccc3c(c2)OCO3)cc1,inhibition,[1],1.24% (inactive)
COc1ccc(CCNC(=O)Cn2c(=O)oc3cc(Cl)ccc32)cc1OC,inhibition,[1],1.85% (inactive)
O=C(/C=C/c1ccccc1[N+](=O)[O-])NC1CCCC1,inhibition,[1],inactive
CC1CCCCC1NC(=O)/C(C#N)=C/c1ccccc1F (stereo not given),inhibition,[1],10.5% (inactive)
COCCNC(=O)/C(C#N)=C/C=C/c1ccccc1[N+](=O)[O-],inhibition,[1],55.2% (inactive)
N#C/C(=C\c1ccccc1[N+](=O)[O-])C(=O)NC1CCCCC1,inhibition,[1],6.23% (inactive)
Cc1ccc(-c2nn(-c3ccccc3)cc2/C=N/n2c(-c3ccncc3)n[nH]c2=S)cc1,inhibition,[1],0.07% (inactive)
COc1cc(C(=O)NNC(=O)CCOc2ccccc2)cc(OC)c1OC,inhibition,[1],inactive
O=C(COc1ccc(-c2ccccc2)cc1)NNC(=O)NC1CCCCC1,inhibition,[1],0.67% (inactive)
N#Cc1c(NC(=O)c2ccc(Cn3cc(Br)cn3)o2)sc2c1CCCCCC2,inhibition,[1],inactive
COCC1CCCCN1C(=O)c1cccc(OC2CCN(C(=O)C3CC3)CC2)c1 (stereo not given),inhibition,[1],inactive
COc1ccc(C(=O)NCc2ccc(F)cc2)cc1S(=O)(=O)N1CCCC1,inhibition,[1],10.6% (inactive)
Cc1cc(OC(=O)c2cc(Cl)nc3ccccc23)ccc1Cl,inhibition,[1],2.81% (inactive)
CSCCC(NS(=O)(=O)c1ccc2[nH]c(=O)c(=O)[nH]c2c1)C(=O)O (stereo not given),inhibition,[1],inactive
CCOC(=O)C1CCCc2c1[nH]c1ccc(Cl)cc21 (stereo not given),inhibition,[1],0.82% (inactive)
CCNC(=O)C1CCCc2c1[nH]c1ccc(Cl)cc21 (stereo not given),inhibition,stronger effect = higher value,0.89% (inactive)
same,inhibition,[2],1.04%
COc1ccc(-c2nn(-c3ccccc3)cc2/C=C/C(=O)N2CCOCC2)cc1OC,inhibition,[1],7.65% (inactive)
Cc1cc(C)cc(N(C(=O)c2ccc(Br)o2)C2C=CS(=O)(=O)C2)c1 (stereo not given),inhibition,[1],inactive
O=[N+]([O-])c1ccc(/C=N/Nc2nc(NCc3ccccc3)nc(N3CCOCC3)n2)cc1,inhibition,[1],3.18% (inactive)
O=[N+]([O-])c1cccc(/C=N/Nc2nc(NCc3ccccc3)nc(N3CCOCC3)n2)c1,inhibition,[1],2.74% (inactive)
COc1ccc2c(c1)OC[C@H]1[C@H]2N2C(=O)c3cc(Br)ccc3NC(=O)[C@@]2(C)[C@H]1c1ccccc1,inhibition,[1],1.07% (inactive)
O=c1[nH]ncc(N2CCCC2)c1Cl,inhibition,[1],inactive
CC(=O)c1cc(C)ccc1OC(=O)c1ccco1,inhibition,[1],inactive
CC(NC(=O)c1cccc(S(=O)(=O)N2CCN(Cc3ccccc3)CC2)c1)c1ccc(Br)cc1 (stereo not given),inhibition,[1],2.86% (inactive)
COc1ccc(NC(=O)CCCN2C(=O)/C(=C\c3ccco3)SC2=S)cc1,inhibition,[1],13.5% (inactive)
O=C(CCCN1C(=O)/C(=C/c2ccco2)SC1=S)Nc1cccc(C(=O)O)c1,inhibition,[1],11.7% (inactive)
O=C(CC(C(=O)c1ccccc1)c1ccccc1)c1ccccc1 (stereo not given),inhibition,[1],12.6% (inactive)
O=C(CC(CC(=O)c1ccccc1)c1ccccc1)c1ccccc1,inhibition,[1],1.3% (inactive)
CC(=O)N/C(=C/c1ccc(OS(=O)(=O)c2ccc(C)cc2)cc1)C(=O)NCCCO,inhibition,[1],inactive
NC(=O)N1c2ccccc2C=Cc2ccccc21,inhibition,[1],0.99% (inactive)
same,outcome,[1],inactive
CNC(=O)N1c2ccccc2C=Cc2ccccc21,inhibition,[1],1.28% (inactive)
COc1ccc(OCc2cc(C(=O)NCC(C)(C)N3CCOCC3)no2)c(Cl)c1,inhibition,[1],2.39% (inactive)
OC(COCc1cccs1)CN1CCN(c2cccc(Cl)c2)CC1 (stereo not given),inhibition,[1],inactive
Cc1ccc(C(=O)C=CC=Cc2ccccc2)cc1,inhibition,[1],inactive
Cc1ccc(/C=C/C(=O)c2ccccc2)cc1,inhibition,[1],inactive
CCCCn1cnc2c(SCc3ccccc3Cl)nc(N)nc21,inhibition,[1],6.5% (inactive)
Cn1cnc2c(SCc3ccccc3)ncnc21,inhibition,[1],inactive
OCCn1cnc2c(SCc3ccccc3)ncnc21,inhibition,[1],6.32% (inactive)
CC(C)Cn1cnc2c(SCc3ccccc3Cl)nc(N)nc21,inhibition,[1],9.3% (inactive)
CCC(C(=O)NCCCN1CCCC1=O)n1c2ccccc2c2nc(=O)cc(C)n21 (stereo not given),inhibition,[1],inactive
CC(C)C(C)NC(=O)CN1C(=O)NC(C)(c2ccc3ccccc3c2)C1=O (stereo not given),inhibition,[1],inactive
CC(Sc1nnc(-c2ccccc2)c(-c2ccccc2)n1)C(=O)Nc1ncc(Cl)cc1Cl (stereo not given),inhibition,[1],0.85% (inactive)
Cc1cc(SCC(=O)Nc2ncc(Cl)cc2Cl)nc2ccccc12,inhibition,[1],0.95% (inactive)
COCCn1c(SCC(=O)Nc2ccc(Cl)cn2)nc2ccccc21,inhibition,[1],2.54% (inactive)
COc1ccc(-n2c(SC(C)C(=O)Nc3ncc(Cl)cc3Cl)nc3ccccc32)cc1 (stereo not given),inhibition,[1],8.08% (inactive)
CCN(CC)S(=O)(=O)c1ccc(NN=c2c(=O)c3ccccc3c2=O)cc1,inhibition,[1],0.93% (inactive)
CCOC(=O)C1(CCOC)CCN(C(=O)Cc2ccsc2)CC1,inhibition,[1],0.57% (inactive)
CCOC(=O)c1cn(Cc2ccccc2)nc1-c1ccccc1,inhibition,[1],inactive
Cc1cc(/C=N\NC(=O)c2cccs2)c(C)n1-c1ccc2ncccc2c1,inhibition,[1],11.1% (inactive)
Cc1cccc(-n2c(C)cc(/C=N\NC(=O)c3ccco3)c2C)c1,inhibition,[1],1.2% (inactive)
COCCOC1CCN(C(=O)c2cc(COc3ccc(F)cc3F)on2)CC1,inhibition,[1],1.37% (inactive)
CCOC(=O)c1c(SC)n(-c2ccccc2)c(=S)n(-c2ccccc2)c1=O,inhibition,[1],0.87% (inactive)
CCOC(=O)c1c2c(c(=S)n(-c3ccccc3)c1N)CCC2,inhibition,stronger effect = higher value,4.5% (inactive)
same,inhibition,[2],3.38%
COc1ccc(CSC(=N)N)cc1[N+](=O)[O-],inhibition,[1],4.91% (inactive)
CCOc1ccc(CSC(=N)N)cc1[N+](=O)[O-],inhibition,[1],9.41% (inactive)
Nc1nc(N)nc(-c2cccc(Cl)c2)n1,inhibition,[1],1.28% (inactive)
COc1ccccc1CN1CCN(C(=O)c2cccc3ccccc23)CC1,inhibition,[1],inactive
Cc1cc2occ(CC(=O)Nc3nccs3)c2cc1C(C)C,inhibition,[1],0.63% (inactive)
Cc1ccc2c(CC(=O)Nc3nc(C)cs3)coc2c1,inhibition,[1],5.51% (inactive)
Cc1c(N(C)S(=O)(=O)c2cccc(C(=O)NCC3CCCO3)c2)c(=O)n(-c2ccccc2)n1C (stereo not given),inhibition,[1],1.98% (inactive)
